Data taken from PubChem BioAssay.
The source made the active and inactive calls. Unless noted, the rule behind the calls is not given here.

Key:
[1] = anti-His antibody binders, primary screen, artefact control for SMM control protein annotation, biochemical, small-molecule microarray, 635 nm fluorescence (AID 1128); conditions: anti-His Alexa647 antibody binding, higher = more signal;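 note: score merges feature fluorescence with signal-to-noise for each printed compound spot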
[2] = system: Human papillomavirus type 1a E7 protein (residues 1-88); assay: HPV1a E7 small-molecule binders, primary screen, biochemical, small-molecule microarray, residues 1-88, 635 nm (AID 1129); conditions: small-molecule microarray binding, fluorescence 635 nm; higher = more signal
[3] = biological target: Focal adhesion kinase 1 (Homo sapiens) (UniProt Q05397); assay: small-molecule microarray binders of FAK, primary screen, biochemical, 635/667 nm fluorescence, BSA, DTT (AID 1130); conditions: PTK2 binding, 635 nm fluorescence, higher = more signal;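 note: composite of spot emission at 667 nm and signal to noise over triplicate slides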
[4] = system: Fibrinogen (Alexa647-labelled); assay: fibrinogen binders on compound microarrays, profiling panel, artefact control for SMM control-protein annotation, biochemical, small-molecule microarray, 635/667 nm fluorescence (AID 1131); conditions: fibrinogen-A647 binding fluorescence, higher = more signal;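 note: z-score merges 667 nm fluorescence with per-spot signal-to-noise over triplicate slides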
[5] = biological target: Follistatin (Homo sapiens) (UniProt P19883); assay: follistatin binders on small-molecule microarrays, primary screen, biochemical, small-molecule microarray, 635/667 nm fluorescence (AID 1132); conditions: FST binding, 635 nm fluorescence, higher = more signal
[6] = biological target: Fibroblast growth factor 2 (Homo sapiens) (UniProt P09038); assay: FGF2 binders on small-molecule microarrays, primary screen, biochemical, small-molecule microarray, 635/667 nm fluorescence (AID 1133); conditions: small-molecule microarray binding, FGF2, fluorescence 635/667; higher = more signal
[7] = mitochondrial membrane potential change in A549 cells, profiling panel, cell-based, JC-1 fluorescence, basal, 24 h, 100 nL (AID 1138); conditions: higher = more signal;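 note: A549 lung adenocarcinoma cells under basal conditions with no added stimulus; test concentration not given here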
Lefty1 = Lefty1 binders on small-molecule microarrays, primary screen, biochemical, small-molecule microarray, 635/667 nm fluorescence (AID 1139); conditions: small-molecule microarray binding, fluorescence 635/667; higher = more signal
[8] = system: wheat germ agglutinin (Triticum aestivum), Alexa647-labelled; assay: wheat germ agglutinin binders on compound microarrays, profiling panel, artefact control for SMM control-protein annotation, biochemical, small-molecule microarray, 635/667 nm fluorescence (AID 1140); conditions: WGA-A647 binding, 635 nm fluorescence, higher = more signal;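 note: score merges 667 nm feature emission with signal to noise over triplicate slides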
[9] = biological target: Luciferin 4-monooxygenase (Photinus pyralis) (UniProt P08659); assay: firefly luciferase enzyme inhibitors, primary screen, biochemical, luminescence, purified enzyme, 2006 set (AID 1141); conditions: SteadyGlo luminescence, 30 min, higher = more signal, called active from +8 up or from −8 down;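 note: cell-free assay with purified firefly luciferase at 100 ng per well in PBS; test concentration not given here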
[10] = system: Wnt5a (protein binding on small-molecule microarray); assay: Wnt5a binders on small-molecule microarray, primary screen, biophysical, 635/667 nm fluorescence (AID 1142); conditions: 635 nm fluorescence, higher = more signal;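 note: fluorescence read at 667 nm with signal to noise per printed feature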
[11] = cell viability in Huh7 cells, primary screen, cytotoxicity control for HCV replication inhibitor project, CellTiter-Glo luminescence, basal, 48 h (AID 1143); conditions: Huh7 HCV replicon, higher = more signal, called active from +8 up or from −8 down;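 note: Huh7 hepatoma cells carrying a hepatitis C replication reporter with no stimulus; test concentration not given here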
[12] = P. aeruginosa biofilm formation inhibitors, primary screen, PAO1 strain, BacTiter-Glo luminescence, LB-PBS (AID 1144); conditions: 12 h, higher = more signal
[13] = CREB reporter modulators without forskolin, primary screen, cell-based, PC12, CRE-LacZ reporter, unstimulated (AID 1145); conditions: no forskolin, luminescence, 4.5 h, higher = more signal, called active from +8 up or from −8 down
[14] = CREB reporter modulators under forskolin, primary screen, cell-based, PC12, CRE-LacZ reporter, forskolin-stimulated (AID 1146); conditions: luminescence, 4.5 h, higher = more signal, called active from +8 up or from −8 down;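 note: PC12 cells with 6xCRE LacZ reporter stimulated by forskolin 10 µM; beta-galactosidase reporter signal reflecting CREB driven transcription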
[15] = biological target: Streptavidin (Streptomyces avidinii) (UniProt P22629); assay: streptavidin binders on small-molecule microarray, primary screen, artefact control for SMM compound annotation, biophysical, 635/667 nm fluorescence (AID 1147); conditions: streptavidin binding, higher = more signal;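 note: signal reflects streptavidin binding to arrayed compounds as a control protein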
[16] = small-molecule binders of probe aInhba, primary screen, biochemical, small-molecule microarray, 635/667 nm fluorescence (AID 1148); conditions: higher = more signal;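 note: score merges 667nm spot fluorescence with signal-to-noise for antibody binding to printed compounds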
Torsin-1A (Homo sapiens) [17] = biological target: Torsin-1A (Homo sapiens) (UniProt O14656); assay: torsin A binders from cell lysate, primary screen, small-molecule microarray, wild-type, 635/667 nm (AID 1149); conditions: COS7 hTOR1A-WT lysate, 635 nm fluorescence, higher = more signal
Torsin-1A (Homo sapiens) [18] = biological target: Torsin-1A (Homo sapiens) (UniProt O14656); assay: small-molecule binders of mutant TOR1A in lysate, primary screen, cell lysate, small-molecule microarray, COS7 lysate, 635/667 nm fluorescence (AID 1150); conditions: COS7 hTOR1A mutant lysate, 635 nm fluorescence, higher = more signal;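 note: score pools 667 nm emission and signal to noise measuring lysate protein binding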
[19] = system: Sonic hedgehog protein (Shh); assay: small-molecule binders of Shh protein, primary screen, biochemical, small-molecule microarray, 635/667 nm fluorescence (AID 1151); conditions: small-molecule microarray binding, 635 nm fluorescence; higher = more signal;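 note: Shh protein binding to compounds spotted on small-molecule microarray slides; score combines spot fluorescence intensity with signal-to-noise across triplicate slides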

Luciferin 4-monooxygenase (Photinus pyralis), sequence (P08659 whole entry, looked up): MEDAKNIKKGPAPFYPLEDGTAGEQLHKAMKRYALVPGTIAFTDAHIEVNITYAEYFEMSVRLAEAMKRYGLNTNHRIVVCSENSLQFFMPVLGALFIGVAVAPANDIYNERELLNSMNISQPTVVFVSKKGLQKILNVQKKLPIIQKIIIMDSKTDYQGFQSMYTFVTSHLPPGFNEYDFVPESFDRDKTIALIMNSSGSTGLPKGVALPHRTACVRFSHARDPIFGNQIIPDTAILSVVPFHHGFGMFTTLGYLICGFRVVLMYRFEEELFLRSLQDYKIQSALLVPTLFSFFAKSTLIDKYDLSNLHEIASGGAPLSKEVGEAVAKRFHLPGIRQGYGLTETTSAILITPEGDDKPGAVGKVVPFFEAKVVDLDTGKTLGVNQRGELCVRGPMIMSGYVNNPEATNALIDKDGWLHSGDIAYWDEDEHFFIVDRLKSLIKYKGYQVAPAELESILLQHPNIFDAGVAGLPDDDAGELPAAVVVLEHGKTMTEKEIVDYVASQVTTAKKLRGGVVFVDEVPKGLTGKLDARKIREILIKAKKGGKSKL
Focal adhesion kinase 1 (Homo sapiens), sequence (Q05397 whole entry, looked up): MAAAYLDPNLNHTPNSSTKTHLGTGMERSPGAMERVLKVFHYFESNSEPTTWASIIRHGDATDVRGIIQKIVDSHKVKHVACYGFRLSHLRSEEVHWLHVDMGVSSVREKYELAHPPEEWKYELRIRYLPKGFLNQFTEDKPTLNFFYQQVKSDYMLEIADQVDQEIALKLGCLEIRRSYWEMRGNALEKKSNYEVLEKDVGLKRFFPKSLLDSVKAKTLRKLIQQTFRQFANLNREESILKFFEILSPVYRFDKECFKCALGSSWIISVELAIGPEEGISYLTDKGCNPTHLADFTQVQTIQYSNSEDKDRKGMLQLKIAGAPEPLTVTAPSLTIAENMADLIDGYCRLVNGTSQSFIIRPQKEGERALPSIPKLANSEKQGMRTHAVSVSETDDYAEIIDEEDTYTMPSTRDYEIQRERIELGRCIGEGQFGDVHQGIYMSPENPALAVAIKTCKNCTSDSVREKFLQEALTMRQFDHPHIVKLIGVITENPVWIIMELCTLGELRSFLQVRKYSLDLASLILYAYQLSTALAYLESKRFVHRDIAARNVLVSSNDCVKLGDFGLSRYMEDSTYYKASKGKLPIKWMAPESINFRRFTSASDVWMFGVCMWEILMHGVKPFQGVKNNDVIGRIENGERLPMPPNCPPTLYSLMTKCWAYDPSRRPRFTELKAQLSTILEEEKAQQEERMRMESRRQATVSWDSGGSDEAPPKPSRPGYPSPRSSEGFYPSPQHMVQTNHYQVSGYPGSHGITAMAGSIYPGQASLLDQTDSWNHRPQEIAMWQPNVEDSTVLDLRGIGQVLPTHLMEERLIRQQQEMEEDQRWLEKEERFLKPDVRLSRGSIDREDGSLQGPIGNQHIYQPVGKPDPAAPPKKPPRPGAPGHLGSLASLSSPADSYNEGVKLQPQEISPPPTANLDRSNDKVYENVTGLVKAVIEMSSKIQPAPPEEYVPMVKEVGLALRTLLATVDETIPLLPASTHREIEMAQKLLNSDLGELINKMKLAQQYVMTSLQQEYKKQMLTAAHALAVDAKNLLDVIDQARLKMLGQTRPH
Fibroblast growth factor 2 (Homo sapiens), sequence (P09038 whole entry, looked up): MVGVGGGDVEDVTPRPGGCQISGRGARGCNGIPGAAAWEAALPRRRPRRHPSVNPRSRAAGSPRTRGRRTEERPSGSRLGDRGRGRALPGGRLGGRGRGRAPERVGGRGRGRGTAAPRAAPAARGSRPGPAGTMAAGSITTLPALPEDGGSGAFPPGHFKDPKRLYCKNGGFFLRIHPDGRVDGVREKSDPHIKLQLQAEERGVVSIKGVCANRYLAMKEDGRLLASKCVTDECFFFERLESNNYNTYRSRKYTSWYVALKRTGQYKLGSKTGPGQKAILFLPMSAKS
Streptavidin (Streptomyces avidinii), sequence (P22629 whole entry, looked up): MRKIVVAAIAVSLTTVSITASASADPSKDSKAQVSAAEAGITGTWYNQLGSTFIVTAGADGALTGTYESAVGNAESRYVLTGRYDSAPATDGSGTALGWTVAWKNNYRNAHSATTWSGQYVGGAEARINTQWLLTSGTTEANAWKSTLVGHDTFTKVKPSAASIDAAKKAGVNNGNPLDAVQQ
Follistatin (Homo sapiens), sequence (P19883 whole entry, looked up): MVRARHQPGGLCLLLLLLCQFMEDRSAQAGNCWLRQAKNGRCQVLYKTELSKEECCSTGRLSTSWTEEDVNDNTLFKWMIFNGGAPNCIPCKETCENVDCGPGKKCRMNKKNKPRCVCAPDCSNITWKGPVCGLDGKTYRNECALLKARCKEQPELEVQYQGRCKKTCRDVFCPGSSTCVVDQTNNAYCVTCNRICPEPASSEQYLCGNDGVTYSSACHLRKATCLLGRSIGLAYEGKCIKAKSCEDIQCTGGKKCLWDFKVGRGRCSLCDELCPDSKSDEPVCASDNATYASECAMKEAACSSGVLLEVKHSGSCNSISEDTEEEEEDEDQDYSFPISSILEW
Torsin-1A (Homo sapiens), sequence (O14656 whole entry, looked up): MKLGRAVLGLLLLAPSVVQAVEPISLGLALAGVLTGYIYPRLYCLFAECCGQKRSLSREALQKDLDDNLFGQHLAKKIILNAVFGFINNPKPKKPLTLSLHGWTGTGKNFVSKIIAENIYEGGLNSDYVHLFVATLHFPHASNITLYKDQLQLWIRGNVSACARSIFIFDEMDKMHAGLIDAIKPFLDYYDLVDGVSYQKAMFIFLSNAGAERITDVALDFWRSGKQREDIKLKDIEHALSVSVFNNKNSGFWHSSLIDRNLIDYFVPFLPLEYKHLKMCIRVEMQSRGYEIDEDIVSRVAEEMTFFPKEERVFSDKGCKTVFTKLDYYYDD

Row | Structure (SMILES) | composite z-score [1] | composite z-score [2] | composite z-score [3] | composite z-score [4] | composite z-score [5] | composite z-score [6] | z-score [7] | composite z-score (Lefty1) | composite z-score [8] | z-score [9] | composite z-score [10] | z-score [11] | z-score [12] | z-score [13] | z-score [14] | composite z-score [15] | composite z-score [16] | composite z-score (Torsin-1A (Homo sapiens) [17]) | composite z-score (Torsin-1A (Homo sapiens) [18]) | composite z-score [19]
1 | CC(=O)n1cc(C(O)C2C=CC3C(=O)N(c4ccccc4)C(=O)C3N2Nc2ccccc2)c2ccccc21 (stereo not given) | 0.917 | 0.663 | 0.0901 | 0.735 | 1.36 | -0.379 | -0.282 | -0.137 | 1.27 | 0.252 (inactive) | 0.689 | -3.34 (inactive) | -0.504 (inactive) | 0.436 (inactive) | -0.507 (inactive) | 0.862 | 0.426 | 0.14 | 1.08 | 0.497
2 | O=C1O[C@@H](c2ccccc2)[C@@H](c2ccccc2)N2[C@@H](c3ccccc3OCCO)[C@]3(C(=O)Nc4ccc(C#CCCO)cc43)[C@@H](C(=O)N3CCN(c4ncccn4)CC3)[C@H]12 | 1.72 | 1.19 | 0.747 | 0.946 | 0.389 | -0.0344 | 0.679 | 0.081 | 0.65 | 0.27 (inactive) | 0.174 | -2.33 (inactive) | 0.608 (inactive) | 0.478 (inactive) | 2.99 (inactive) | 0.139 | -0.0448 | -0.566 | 0.224 | -0.105
3 | C[C@@H]1ON(c2ccc(C(=O)OC(C)(C)C)cc2)[C@H](c2ccc(Br)cc2)[C@H]1C(=O)N1C(=O)OC[C@H]1Cc1ccccc1 | 0.405 | 1.05 | -0.204 | 0.97 | 0.7 | 0.734 | 1.59 | 0.822 | 0.377 | -0.874 (inactive) | 0.232 | -1.09 (inactive) | 1 (inactive) | 2.04 (inactive) | 0.289 (inactive) | 1.03 | 0.0301 | 0.673 | 0.644 | 0.991
4 | COC(=O)[C@@]1(Cc2ccccc2)[C@H]2c3cc(C(=O)N4CCCC4)[nH]c3C[C@H]2CN1C(=O)c1ccccc1 | 0.886 | -0.0205 | 1.24 | 0.664 | -0.382 | -0.757 | 0.709 | -0.826 | -0.129 | 1.18 (inactive) | -0.0884 | -0.117 (inactive) | -0.39 (inactive) | 0.779 (inactive) | 0.283 (inactive) | 0.255 | 0.192 | 0.223 | 0.246 | -0.786
5 | C[C@@H](OCc1ccccc1)C1NC(=O)[C@@]23C(=O)N[C@@H](Cc4ccccc4)C2[C@H](C)[C@@]2(C)O[C@H]2C3/C=C/C/C=C\CNC(=O)CNC1=O (stereo not given in full) | 0.413 | -0.668 | 0.193 | -2.57 | -0.237 | -0.113 | -0.777 | -0.339 | -1.08 | 0.196 (inactive) | -0.556 | -2.16 (inactive) | -0.295 (inactive) | -0.962 (inactive) | -0.88 (inactive) | -0.918 | -0.105 | 0.333 | -0.104 | 1.24
6 | CC=CC(O)C1C=CC2C(=O)N(C)C(=O)C2N1Nc1ccc([N+](=O)[O-])cc1[N+](=O)[O-] (stereo not given) | 2.66 | -0.935 | 0.247 | -1.22 | -0.0096 | -0.582 | 0.533 | 0.0657 | -0.0025 | -0.419 (inactive) | -0.449 | 1.01 (inactive) | -0.658 (inactive) | -0.136 (inactive) | 0.71 (inactive) | -0.118 | -0.128 | 0.316 | -0.297 | -0.144
7 | O=C1NC(=O)C2C1C=CC(C(O)c1ccc3c(c1)OCO3)N2Nc1ccccn1 (stereo not given) | 0.942 | 0.256 | 0.0543 | 0.646 | 1.32 | 0.133 | 0.992 | 0.146 | 1.01 | -0.716 (inactive) | 0.141 | -0.259 (inactive) | -1.72 (inactive) | 1.01 (inactive) | 0.689 (inactive) | 0.501 | -0.203 | 0.546 | 0.05 | 0.347
8 | COc1ccccc1CN1C(=O)c2ccccc2[C@@H](C(=O)NC(C)C)[C@@H]1c1ccc(CO)cc1 | 1.73 | 1.15 | 0.476 | 1.01 | 1.33 | 1.32 | 1.43 | 0.456 | 0.112 | -0.586 (inactive) | 0.428 | -0.486 (inactive) | 0.464 (inactive) | -0.735 (inactive) | -0.784 (inactive) | 0.131 | 0.46 | -0.0764 | 0.0096 | 1.84
9 | COc1ccc(NN2C(C(O)c3ccco3)C=CC3C(=O)N(C4CCCCC4)C(=O)C32)cc1 (stereo not given) | 1.04 | 1.22 | 0.653 | 0.936 | 1.25 | 0.484 | 0.265 | 0.655 | 1.19 | -0.358 (inactive) | 0.495 | -0.829 (inactive) | -0.522 (inactive) | 0.323 (inactive) | 0.565 (inactive) | 0.965 | 0.0471 | 0.95 | 1.1 | 1.28
10 | CCOC(=O)C[C@H]1[C@H](OC(=O)c2ccc(-c3ccccc3)cc2)[C@@H](NC(=O)C2CCCCC2)c2cc(OCCCO)ccc2N1C(=O)c1ccccc1 | 0.0672 | 0.755 | 0.559 | 0.845 | 0.461 | 0.406 | 0.0651 | 0.544 | 0.207 | 0.0421 (inactive) | 0.0722 | -0.0788 (inactive) | -0.376 (inactive) | -0.0247 (inactive) | 0.178 (inactive) | 0.947 | -0.133 | -0.0488 | 0.221 | 0.957
